This is part of a sample that, as a whole, favours compounds with a hit. Of some 83,000 tested, about 20% had one in any assay.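 Interpretation: 100, growth as untreated; towards 0, rising growth inhibition; 0, no net growth; 0 to -100, cell death. Compounds scoring below 10 were considered active.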 The source made the active and inactive calls.
Key:
Assay in all cases: NCI-60 one-dose screen, 48 h (100 = growth as untreated, 0 = no growth, -100 = all killed)
SK-MEL-2 melanoma = conditions: 10 µM unless noted
EKVX NSCLC = conditions: 10 µM unless noted
SN12C renal = conditions: 10 µM unless noted
UO-31 renal = conditions: 10 µM unless noted
TK-10 renal = conditions: 10 µM unless noted
ACHN renal = conditions: 10 µM unless noted
CAKI-1 renal = conditions: 10 µM unless noted
A498 renal = conditions: 10 µM unless noted
CCRF-CEM leukemia = conditions: 10 µM unless noted
MOLT-4 leukemia = conditions: 10 µM unless noted
SR leukemia = conditions: 10 µM unless noted
RPMI-8226 leukemia = conditions: 10 µM
OVCAR-8 ovarian = conditions: 10 µM unless noted
OVCAR-5 ovarian = conditions: 10 µM unless noted
OVCAR-4 ovarian = conditions: 10 µM unless noted
IGROV1 ovarian = conditions: 10 µM unless noted
OVCAR-3 ovarian = conditions: 10 µM unless noted
HS 578T breast = conditions: 10 µM unless noted
NCI/ADR-RES ovarian = conditions: 10 µM unless noted
SK-OV-3 ovarian = conditions: 10 µM

Measured: growth

CCCCCCCCCCCCCCCC[N+]1(C)CCOCC1
inactive: SK-MEL-2 melanoma 57.7% | EKVX NSCLC 64.1% | SN12C renal 15.4% | UO-31 renal 59.6% | ACHN renal 62.8% | CAKI-1 renal 76.3% | A498 renal 48.8% | OVCAR-8 ovarian 16.1% | OVCAR-5 ovarian 13.8% | OVCAR-4 ovarian 20.7% | HS 578T breast 16% | NCI/ADR-RES ovarian 94.9%
active: TK-10 renal -36.8% | CCRF-CEM leukemia -42.1% | MOLT-4 leukemia -57.8% | SR leukemia -29.4% | RPMI-8226 leukemia -33.9% | IGROV1 ovarian -43.1% | OVCAR-3 ovarian -5.72%

CC(=O)N(CC(O)CO)c1c(I)c(C(=O)NCCO)c(I)c(C(=O)NCC(O)CO)c1I (stereo not drawn)
inactive: SK-MEL-2 melanoma 95.8% | EKVX NSCLC 105% | SN12C renal 98.9% | UO-31 renal 69.3% | TK-10 renal 114% | ACHN renal 103% | CAKI-1 renal 99.3% | A498 renal 110% | CCRF-CEM leukemia 93.4% | MOLT-4 leukemia 84.3% | SR leukemia 77.2% | OVCAR-8 ovarian 95.9% | OVCAR-5 ovarian 99.8% | OVCAR-4 ovarian 102% | SK-OV-3 ovarian 103% | IGROV1 ovarian 103% | OVCAR-3 ovarian 107% | HS 578T breast 116%

Nc1cccc2c(=S)c3ccccc3[nH]c12
inactive: SK-MEL-2 melanoma 87.5% | EKVX NSCLC 93.6% | SN12C renal 90.6% | UO-31 renal 56.4% | TK-10 renal 192% | ACHN renal 92.7% | CAKI-1 renal 77.1% | A498 renal 64.5% | CCRF-CEM leukemia 100% | MOLT-4 leukemia 104% | SR leukemia 111% | OVCAR-8 ovarian 93.7% | OVCAR-5 ovarian 92.9% | OVCAR-4 ovarian 83% | IGROV1 ovarian 86.9% | OVCAR-3 ovarian 91% | HS 578T breast 94.3% | NCI/ADR-RES ovarian 101%

CCCCC/C=C\C/C=C/CCCCCCCCNC(=O)Nc1ccc([N+](=O)[O-])cc1
inactive: SK-MEL-2 melanoma 119% | EKVX NSCLC 79.1% | SN12C renal 83.2% | UO-31 renal 60.5% | TK-10 renal 82.5% | ACHN renal 65.8% | CAKI-1 renal 56.2% | A498 renal 83.7% | CCRF-CEM leukemia 31.4% | MOLT-4 leukemia 43.2% | SR leukemia 34.9% | RPMI-8226 leukemia 12.8% | OVCAR-8 ovarian 52.9% | OVCAR-5 ovarian 113% | OVCAR-4 ovarian 93% | IGROV1 ovarian 46.3% | OVCAR-3 ovarian 21.3% | HS 578T breast 88.2% | NCI/ADR-RES ovarian 21.5%

O=C(COc1ccc(/C=C2\CSc3ccccc3C2=O)cc1)c1ccc(Cl)cc1
inactive: SK-MEL-2 melanoma 95.1% | EKVX NSCLC 122% | SN12C renal 103% | UO-31 renal 89.8% | TK-10 renal 113% | ACHN renal 99% | CAKI-1 renal 96.5% | A498 renal 105% | CCRF-CEM leukemia 93.9% | MOLT-4 leukemia 82.1% | SR leukemia 93.1% | RPMI-8226 leukemia 95.8% | OVCAR-8 ovarian 110% | OVCAR-4 ovarian 107% | SK-OV-3 ovarian 107% | OVCAR-3 ovarian 96% | HS 578T breast 109%

O=C1NC(=S)S/C1=C\c1cccc([N+](=O)[O-])c1
inactive: SK-MEL-2 melanoma 103% | EKVX NSCLC 90.4% | SN12C renal 94.1% | UO-31 renal 65.1% | TK-10 renal 107% | ACHN renal 89.2% | CAKI-1 renal 87.5% | A498 renal 96.1% | CCRF-CEM leukemia 78.2% | MOLT-4 leukemia 85.5% | SR leukemia 70.1% | OVCAR-8 ovarian 101% | OVCAR-5 ovarian 96.9% | OVCAR-4 ovarian 88.5% | SK-OV-3 ovarian 104% | IGROV1 ovarian 120% | OVCAR-3 ovarian 100% | HS 578T breast 118% | NCI/ADR-RES ovarian 96.8%

Cc1nc2nc(C(F)(F)F)[nH]c2nc1C
inactive: SK-MEL-2 melanoma 115% | EKVX NSCLC 89.5% | SN12C renal 95.4% | UO-31 renal 101% | TK-10 renal 104% | ACHN renal 110% | CAKI-1 renal 98.3% | A498 renal 98.7% | CCRF-CEM leukemia 93.3% | MOLT-4 leukemia 113% | OVCAR-8 ovarian 105% | OVCAR-5 ovarian 115% | OVCAR-4 ovarian 97.7% | SK-OV-3 ovarian 98.5% | IGROV1 ovarian 117% | OVCAR-3 ovarian 116% | HS 578T breast 119% | NCI/ADR-RES ovarian 107%

Cc1ccc(S(=O)(=O)c2ccc3[nH]c(=O)[nH]c(=O)c3c2)cc1
inactive: SK-MEL-2 melanoma 100% | EKVX NSCLC 122% | SN12C renal 97.7% | UO-31 renal 96.1% | TK-10 renal 93.8% | ACHN renal 109% | CAKI-1 renal 97.1% | A498 renal 102% | CCRF-CEM leukemia 91.4% | MOLT-4 leukemia 94.6% | RPMI-8226 leukemia 95.6% | OVCAR-8 ovarian 95.2% | OVCAR-5 ovarian 107% | OVCAR-4 ovarian 97.9% | SK-OV-3 ovarian 97.2% | IGROV1 ovarian 104% | OVCAR-3 ovarian 110% | HS 578T breast 101% | NCI/ADR-RES ovarian 107%

Cc1nc(-c2ccccc2)cc2c(O)c(C(=O)N/N=C/Cc3ccccc3)[nH]c(=O)c12
inactive: SK-MEL-2 melanoma 102% | EKVX NSCLC 103% | SN12C renal 104% | UO-31 renal 95.1% | TK-10 renal 109% | ACHN renal 104% | CAKI-1 renal 111% | A498 renal 94.5% | CCRF-CEM leukemia 92.4% | MOLT-4 leukemia 90.5% | SR leukemia 46.1% | RPMI-8226 leukemia 103% | OVCAR-8 ovarian 103% | OVCAR-5 ovarian 101% | SK-OV-3 ovarian 108% | IGROV1 ovarian 113% | OVCAR-3 ovarian 116% | HS 578T breast 112% | NCI/ADR-RES ovarian 109%

CCOC(=O)c1cn2c3c(cc(F)cc3c1=O)C(CC)c1ccccc1C2 (stereo not drawn)
active: UO-31 renal -57.3%
inactive: SK-MEL-2 melanoma 96.8% | EKVX NSCLC 99.7% | SN12C renal 96.3% | TK-10 renal 111% | ACHN renal 105% | CAKI-1 renal 102% | A498 renal 89.5% | CCRF-CEM leukemia 74.9% | MOLT-4 leukemia 65.6% | SR leukemia 66.2% | RPMI-8226 leukemia 64.2% | OVCAR-8 ovarian 95.9% | OVCAR-5 ovarian 104% | SK-OV-3 ovarian 104% | IGROV1 ovarian 93.1% | OVCAR-3 ovarian 92.9% | NCI/ADR-RES ovarian 91.2%

COc1cccc2c(=O)c3c(sc12)c(NCCN(C)C)nc1ccccc13
active: ACHN renal 8.6% | A498 renal -15.7% | MOLT-4 leukemia -14.6% | SR leukemia -21.2% | RPMI-8226 leukemia -20.1% | OVCAR-4 ovarian -14.4%
inactive: SK-MEL-2 melanoma 49.1% | EKVX NSCLC 26.2% | SN12C renal 34.9% | UO-31 renal 12.2% | TK-10 renal 47.2% | CAKI-1 renal 26.2% | CCRF-CEM leukemia 20.9% | OVCAR-8 ovarian 25.2% | OVCAR-5 ovarian 40.8% | IGROV1 ovarian 21% | OVCAR-3 ovarian 24.9% | HS 578T breast 13.6% | NCI/ADR-RES ovarian 29.4%

Clc1ccc2c(c1)C[C@H]1C[C@@H](c3cccs3)N2O1
inactive: SK-MEL-2 melanoma 113% | EKVX NSCLC 83.2% | SN12C renal 106% | UO-31 renal 93.4% | TK-10 renal 104% | ACHN renal 104% | CAKI-1 renal 94.4% | A498 renal 77.1% | CCRF-CEM leukemia 100% | MOLT-4 leukemia 89.3% | SR leukemia 82.4% | RPMI-8226 leukemia 86.7% | OVCAR-8 ovarian 99.9% | OVCAR-5 ovarian 89.5% | SK-OV-3 ovarian 98.9% | IGROV1 ovarian 94.5% | OVCAR-3 ovarian 114% | NCI/ADR-RES ovarian 102%

CCN1C(=O)C2(Nc3ccccc3S2)c2cc(C)ccc21 (stereo not drawn)
active: CCRF-CEM leukemia 9.42%
inactive: SK-MEL-2 melanoma 111% | EKVX NSCLC 103% | SN12C renal 97.7% | UO-31 renal 79.3% | TK-10 renal 107% | ACHN renal 94.2% | CAKI-1 renal 99% | A498 renal 138% | MOLT-4 leukemia 100% | SR leukemia 111% | OVCAR-8 ovarian 97.8% | OVCAR-5 ovarian 91.8% | OVCAR-4 ovarian 95.9% | SK-OV-3 ovarian 100% | IGROV1 ovarian 98.2% | OVCAR-3 ovarian 108% | HS 578T breast 116% | NCI/ADR-RES ovarian 101%

Brc1ccc(Br)nn1
active: SK-MEL-2 melanoma -50.2% | EKVX NSCLC -95.4% | SN12C renal -76.8% | UO-31 renal -39.9% | TK-10 renal -78.3% | ACHN renal 2.74% | CAKI-1 renal -92.3% | A498 renal -80.8% | CCRF-CEM leukemia -13.5% | MOLT-4 leukemia -13.6% | SR leukemia -25.8% | RPMI-8226 leukemia -19.7% | OVCAR-8 ovarian -34.1% | OVCAR-5 ovarian -58.6% | IGROV1 ovarian -77.8% | OVCAR-3 ovarian -97.7% | HS 578T breast -0.414% | NCI/ADR-RES ovarian -32.5%

OB(O)c1ccccc1
inactive: SK-MEL-2 melanoma 107% | EKVX NSCLC 108% | SN12C renal 112% | UO-31 renal 91.3% | TK-10 renal 105% | ACHN renal 107% | CAKI-1 renal 96.5% | A498 renal 106% | CCRF-CEM leukemia 100% | MOLT-4 leukemia 96.9% | SR leukemia 88% | OVCAR-8 ovarian 105% | OVCAR-5 ovarian 108% | OVCAR-4 ovarian 115% | IGROV1 ovarian 114% | OVCAR-3 ovarian 114% | HS 578T breast 102% | NCI/ADR-RES ovarian 104%

CSC1=CC(=O)c2ccccc2C1=O
active: CCRF-CEM leukemia -16.7% | MOLT-4 leukemia -21.7% | OVCAR-4 ovarian -34.7% | IGROV1 ovarian -75.7% | OVCAR-3 ovarian -96.2%
inactive: SK-MEL-2 melanoma 96.1% | EKVX NSCLC 89.6% | SN12C renal 97% | UO-31 renal 28% | TK-10 renal 97.9% | ACHN renal 24% | CAKI-1 renal 33.6% | A498 renal 91.5% | RPMI-8226 leukemia 44% | OVCAR-8 ovarian 46.8% | OVCAR-5 ovarian 103% | HS 578T breast 81.4% | NCI/ADR-RES ovarian 74%

COc1ccc2c(c1)c(=O)oc1c(C)c(OCC(C)=O)ccc12
inactive: SK-MEL-2 melanoma 115% | SN12C renal 94% | UO-31 renal 98.3% | TK-10 renal 82.7% | ACHN renal 97.2% | CAKI-1 renal 92.1% | A498 renal 90% | CCRF-CEM leukemia 99.7% | MOLT-4 leukemia 92.9% | RPMI-8226 leukemia 92.6% | OVCAR-8 ovarian 96.3% | OVCAR-5 ovarian 86.9% | OVCAR-4 ovarian 93.6% | SK-OV-3 ovarian 110% | IGROV1 ovarian 111% | OVCAR-3 ovarian 109% | HS 578T breast 33.6% | NCI/ADR-RES ovarian 97.6%
active: EKVX NSCLC 4.14%

From PubChem BioAssay (NCI)
